We go through seven molecules from PubChem BioAssay (EPA / NIEHS).

Results filed as inconclusive are left out. Calls of active or inactive are those of the source. Rule for the calls, unless noted: active = hit-call score of the fitted dose curve at least 0.9, where 1 is the maximum; inactive = score below 0.9.

Test [1] deals with human Peroxisome Proliferator-activated Receptor alpha (PPARa), PPARA (gene 5465) (UniProt Q07869). Nature of the test: ATG_PPARa_TRANS: Attagene TRANS-FACTORIAL HepG2 Assay for human Peroxisome Proliferator-activated Receptor alpha (PPARa) (AID 2283001; active = hit-call score of the fitted dose curve at least 0.9, where 1 is the maximum). The essentials:
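Read-out is fluorescence of reporter cDNA fragments resolved by capillary electrophoresis after RT-PCR. Human HepG2 liver cells carried transfected PPARa-Gal4 chimera and GAL4-UAS reporter units, treated 24 h; activity scored as increase over DMSO.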

Test [2] deals with human Peroxisome Proliferator-activated Receptor delta (PPARd), PPARD (gene 5467) (UniProt Q03181). In words: ATG_PPARd_TRANS: Attagene TRANS-FACTORIAL HepG2 Assay for human Peroxisome Proliferator-activated Receptor delta (PPARd) (AID 2283002; active = hit-call score of the fitted dose curve at least 0.9, where 1 is the maximum). The essentials:
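Read-out is induced reporter mRNA, quantified by RT-PCR with fluorescent labelling and capillary electrophoresis after 24 h dosing. Cells are HepG2 transiently carrying multiple GAL4-UAS reporter units driven by exogenous NR-GAL4 chimeras; DMSO serves as baseline.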

Read-out in test [3]: Intercellular Adhesion Molecule 1 (ICAM1), ICAM1 (gene 3383)
Nature of the test: BSK_3C_ICAM1: BioMAP Diversity Plus: 3C Assay for Intercellular Adhesion Molecule 1 (ICAM1) Biomarker Activity (AID 2283003). The following applies: primary human endothelial cells (HUVEC); actives raise or lower the signal. The essentials:
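ICAM-1 levels measured by ELISA after HUVEC cultures in the 3C system had been dosed for 24 h. Gain or loss of signal relative to DMSO was fitted in both directions.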

Test [4] is described as follows: BSK_3C_Proliferation: Cell Proliferation Assessment in the BioMAP Diversity Plus: 3C Assay (AID 2283006).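 For AC50: potency may reflect either rise or fall in cell number versus DMSO.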 The conditions noted are these: primary human endothelial cells (HUVEC). The essentials:
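Read-out is total protein by SRB absorbance at 560 nm, taken as a proxy for relative cell number. Primary human umbilical vein endothelium cultured below confluence was dosed for 48 h, TCA-fixed and SRB-stained; curves were fitted bidirectionally versus DMSO.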

Test [5] concerns the target human Retinoic Acid Receptor gamma (RARg), RARG (gene 5916) (UniProt P13631). In words: ATG_RARg_TRANS: Attagene TRANS-FACTORIAL HepG2 Assay for human Retinoic Acid Receptor gamma (RARg) (AID 2283009; active = hit-call score of the fitted dose curve at least 0.9, where 1 is the maximum;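 for AC50: AC50 is for reporter induction above DMSO meaning RARg activation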). The essentials: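 Transient transfection of HepG2 with multi-reporter constructs, then 24 h chemical treatment. Total RNA isolated, reverse-transcribed, PCR-amplified, fluorescently labelled and resolved by capillary electrophoresis; activity scored as mRNA induction versus DMSO.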

For test [6], the target named is Retinoic acid receptor RXR-alpha (Homo sapiens) (UniProt P19793). Nature of the test: ATG_RXRa_TRANS: Attagene TRANS-FACTORIAL HepG2 Assay for human Retinoid X Receptor alpha (RXRa) (AID 2283012; active = hit-call score of the fitted dose curve at least 0.9, where 1 is the maximum). The essentials: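 Transient transfection of human HepG2 with multiple GAL4-UAS reporter constructs; 24 h compound exposure; total RNA isolated, reverse-transcribed, PCR-amplified, 6-FAM labelled, HpaI-cut, resolved by capillary electrophoresis. Positive-direction fit versus DMSO.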
Sequence of Retinoic acid receptor RXR-alpha (Homo sapiens) (P19793 whole entry, looked up, the tested form may be a part): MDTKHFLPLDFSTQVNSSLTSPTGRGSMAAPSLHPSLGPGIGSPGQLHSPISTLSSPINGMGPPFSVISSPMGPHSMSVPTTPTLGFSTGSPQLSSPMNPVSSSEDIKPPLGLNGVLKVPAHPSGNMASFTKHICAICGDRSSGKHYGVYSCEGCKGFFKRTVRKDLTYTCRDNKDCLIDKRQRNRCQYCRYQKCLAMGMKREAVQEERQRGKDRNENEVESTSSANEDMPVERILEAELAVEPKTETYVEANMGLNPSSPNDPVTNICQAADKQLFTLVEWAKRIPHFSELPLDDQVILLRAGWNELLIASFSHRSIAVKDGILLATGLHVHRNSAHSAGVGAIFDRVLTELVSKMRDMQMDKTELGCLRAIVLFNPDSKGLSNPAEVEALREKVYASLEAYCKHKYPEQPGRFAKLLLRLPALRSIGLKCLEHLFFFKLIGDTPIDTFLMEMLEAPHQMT

Test [7] has as its target human Retinoid X Receptor beta (RXRb), RXRB (gene 6257) (UniProt P28702). In words: ATG_RXRb_TRANS: Attagene TRANS-FACTORIAL HepG2 Assay for human Retinoid X Receptor beta (RXRb) (AID 2283013; active = hit-call score of the fitted dose curve at least 0.9, where 1 is the maximum). The essentials: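 Transfect HepG2 with GAL4-UAS multi-reporter constructs (chimeric NR-Gal4, TRANS format); dose compound 24 h; isolate RNA, RT-PCR, FAM primer extension, HpaI digest; quantify by capillary electrophoresis; positive direction vs DMSO.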

Read-out in test [8]: E-selectin (Homo sapiens) (UniProt P16581)
In words: BSK_3C_Eselectin: BioMAP Diversity Plus: 3C Assay for Eselectin Biomarker Activity (AID 2283015).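 For outcome: cell surface E-selectin protein quantified by ELISA 24 h after dosing.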 The conditions noted are these: primary human endothelial cells (HUVEC); actives raise or lower the signal. The essentials: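 Human vascular endothelium from umbilical vein is exposed to test chemicals for 24 h. E-selectin levels are read by ELISA and compared with DMSO controls.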

Read-out in test [9]: Interleukin-1 alpha (IL1a), IL1A (gene 3552)
Nature of the test: BSK_BE3C_IL1a: BioMAP Diversity Plus: BE3C Assay for Interleukin-1 alpha (IL1a) Biomarker Activity (AID 2283016). The conditions noted are these: primary human bronchial epithelial cells; actives raise or lower the signal. The essentials:
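BE3C primary human bronchial epithelium; cpd 24 h; IL-1a by ELISA; bidirectional fit vs DMSO; parallel SRB (0.1% SRB, 10% TCA fix, 560 nm) for cytotoxicity.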

Read-out in test [10]: Monocyte Chemoattractant Protein-1 (MCP1), CCL2 (gene 6347)
In words: BSK_3C_MCP1: BioMAP Diversity Plus: 3C Assay for Monocyte Chemoattractant Protein-1 (MCP1) Biomarker Activity (AID 2283017). The following applies: primary human endothelial cells (HUVEC); actives raise or lower the signal. The essentials: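 Endothelial cells from human umbilical vein are dosed with chemical, cultured 24 h, then assayed for MCP-1 by ELISA; both increases and decreases are modelled against DMSO controls.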

Read-out in test [11]: Monocyte Chemoattractant Protein-1 (MCP1), CCL2 (gene 6347)
Nature of the test: BSK_4H_MCP1: BioMAP Diversity Plus: 4H Assay for Monocyte Chemoattractant Protein-1 (MCP1) Biomarker Activity (AID 2283018). The conditions noted are these: primary human endothelial cells (HUVEC); actives raise or lower the signal. The essentials:
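ELISA read-out of MCP-1 from human vascular endothelial primary cells taken at 24 hours after compound exposure. Activity was fitted in both directions relative to DMSO, which served as negative control.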

Read-out in test [12]: Interleukin-8 (IL8), CXCL8 (gene 3576)
Nature of the test: BSK_3C_IL8: BioMAP Diversity Plus: 3C Assay for Interleukin-8 (IL8) Biomarker Activity (AID 2283020). The following applies: primary human endothelial cells (HUVEC); actives raise or lower the signal. The essentials:
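ELISA read-out of IL-8 from human umbilical vein endothelium, measured 24 h after chemical dosing. Activity is expressed relative to DMSO negative control, with both increases and decreases fitted.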

The nature of test [13]: BSK_4H_Eotaxin3: BioMAP Diversity Plus: 4H Assay for Eotaxin 3 Biomarker Activity (AID 2283000).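 For outcome: CCL26 protein level quantified by ELISA in parallel with SRB cytotoxicity check.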 The following applies: primary human endothelial cells (HUVEC); actives raise or lower the signal. The essentials: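 Endothelial primary cells (human umbilical vein) exposed to compound for 24 h. ELISA detection of Eotaxin-3.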
The target of test [14] is human Retinoic Acid Receptor beta (RARb), RARB (gene 5915) (UniProt P10826). In words: ATG_RARb_TRANS: Attagene TRANS-FACTORIAL HepG2 Assay for human Retinoic Acid Receptor beta (AID 2283004; active = hit-call score of the fitted dose curve at least 0.9, where 1 is the maximum). The essentials:
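HepG2, transient MRTU transfection, NR–Gal4 chimera, 24 h treatment; RT-PCR plus CE fluorescence detection of reporter mRNA; gain of signal vs DMSO.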

The target of test [15] is Retinoic acid receptor alpha (Homo sapiens) (UniProt P10276). Nature of the test: ATG_RARa_TRANS: Attagene TRANS-FACTORIAL HepG2 Assay for human Retinoic Acid Receptor alpha (RARa) (AID 2283005; active = hit-call score of the fitted dose curve at least 0.9, where 1 is the maximum;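 note: potency for increased reporter signal meaning RARa activation over DMSO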). The essentials: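 Reporter transcripts, measured by RT-PCR with fluorescent labeling and capillary electrophoresis after 24 h dosing, reflect activity of an exogenous human RARa–GAL4 fusion in transiently transfected HepG2. Fitted for increase relative to DMSO.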

Test [16] deals with Peroxisome proliferator-activated receptor gamma (Homo sapiens) (UniProt P37231). Nature of the test: ATG_PPARg_TRANS: Attagene TRANS-FACTORIAL HepG2 Assay for human Peroxisome Proliferator-activated Receptor-gamma (PPARg) (AID 2283007; active = hit-call score of the fitted dose curve at least 0.9, where 1 is the maximum). The essentials:
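Multiplexed reporter transcription units in HepG2, 24 h dosing, reporter transcripts quantified by fluorescent RT-PCR and capillary electrophoresis. Increase over DMSO scored.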

The target in test [17] is Nuclear receptor subfamily 1 group I member 2 (Homo sapiens) (UniProt O75469). Nature of the test: ATG_PXR_TRANS: Attagene TRANS-FACTORIAL HepG2 Assay for human Pregnane X Receptor (PXR) (AID 2283008; active = hit-call score of the fitted dose curve at least 0.9, where 1 is the maximum). The essentials:
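Measures mRNA induction of a GAL4-UAS-driven reporter in human HepG2 cells transiently expressing PXR fused to Gal4, following 24 h treatment. DMSO served as negative control and baseline.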

Read-out in test [18]: Human Leukocyte Antigen - DR isotype (HLADR), HLA-DRA (gene 3122)
Nature of the test: BSK_3C_HLADR: BioMAP Diversity Plus: 3C Assay for Human Leukocyte Antigen - DR isotype (HLADR) Biomarker Activity (AID 2283019). The following applies: primary human endothelial cells (HUVEC); actives raise or lower the signal. The essentials:
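Endothelial cells from human umbilical vein are treated with test chemical; after 24 h, HLA-DR levels are measured by ELISA. Data are fitted in both directions using DMSO as the baseline.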

Test [19] concerns the target human RAR-related Orphan Receptor gamma (RORg), RORC (gene 6097) (UniProt P51449). In words: ATG_RORg_TRANS: Attagene TRANS-FACTORIAL HepG2 Assay for human RAR-related Orphan Receptor gamma (RORg) (AID 2283011; active = hit-call score of the fitted dose curve at least 0.9, where 1 is the maximum). The essentials: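 Activity is scored as increase in GAL4-UAS reporter mRNA over DMSO, detected by fluorescent RT-PCR and capillary electrophoresis in HepG2 cells transiently expressing a RORg-Gal4 chimera, 24 h after dosing.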

Test [20] concerns the target human Thyroid Receptor alpha (THRa1), THRA (gene 7067) (UniProt P10827). In words: ATG_THRa1_TRANS: Attagene TRANS-FACTORIAL HepG2 Assay for human Thyroid Receptor alpha (THRa1) (AID 2283014; active = hit-call score of the fitted dose curve at least 0.9, where 1 is the maximum). The essentials:
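First, HepG2 cells receive multiple GAL4-UAS reporter units and the chimeric receptor. They are then dosed for 24 h, after which RNA is reverse-transcribed, amplified, labelled, HpaI-cut and sized by capillary electrophoresis; gain relative to DMSO is scored.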

Sequence of Peroxisome proliferator-activated receptor gamma (Homo sapiens) (P37231 whole entry, looked up): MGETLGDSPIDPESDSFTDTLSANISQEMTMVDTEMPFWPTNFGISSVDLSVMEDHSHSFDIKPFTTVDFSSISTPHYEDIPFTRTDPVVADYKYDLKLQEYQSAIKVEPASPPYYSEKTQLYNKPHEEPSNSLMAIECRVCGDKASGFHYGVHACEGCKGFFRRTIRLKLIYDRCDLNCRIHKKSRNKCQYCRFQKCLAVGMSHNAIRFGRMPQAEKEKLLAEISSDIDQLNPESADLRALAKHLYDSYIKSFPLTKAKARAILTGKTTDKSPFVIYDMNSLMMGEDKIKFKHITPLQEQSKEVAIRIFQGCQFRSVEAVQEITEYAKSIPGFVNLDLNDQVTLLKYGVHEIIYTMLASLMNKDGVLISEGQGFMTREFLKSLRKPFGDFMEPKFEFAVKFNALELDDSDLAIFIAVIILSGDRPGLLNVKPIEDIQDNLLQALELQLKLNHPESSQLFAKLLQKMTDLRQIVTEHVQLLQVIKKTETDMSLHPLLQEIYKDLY
Sequence of human Retinoic Acid Receptor gamma (RARg), RARG (gene 5916) (P13631 whole entry, looked up): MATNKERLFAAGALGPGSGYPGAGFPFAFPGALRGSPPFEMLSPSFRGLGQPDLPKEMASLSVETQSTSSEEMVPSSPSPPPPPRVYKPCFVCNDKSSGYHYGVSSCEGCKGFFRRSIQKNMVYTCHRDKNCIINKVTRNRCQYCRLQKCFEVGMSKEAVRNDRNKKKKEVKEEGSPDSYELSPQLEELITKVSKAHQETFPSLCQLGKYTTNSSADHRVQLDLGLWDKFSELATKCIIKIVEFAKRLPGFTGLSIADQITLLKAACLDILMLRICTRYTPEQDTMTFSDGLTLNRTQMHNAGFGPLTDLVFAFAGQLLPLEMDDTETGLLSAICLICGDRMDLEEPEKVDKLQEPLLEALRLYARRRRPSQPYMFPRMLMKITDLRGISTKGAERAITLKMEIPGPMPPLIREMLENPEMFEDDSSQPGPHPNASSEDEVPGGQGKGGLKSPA
Sequence of human RAR-related Orphan Receptor gamma (RORg), RORC (gene 6097) (P51449 whole entry, looked up, the tested form may be a part): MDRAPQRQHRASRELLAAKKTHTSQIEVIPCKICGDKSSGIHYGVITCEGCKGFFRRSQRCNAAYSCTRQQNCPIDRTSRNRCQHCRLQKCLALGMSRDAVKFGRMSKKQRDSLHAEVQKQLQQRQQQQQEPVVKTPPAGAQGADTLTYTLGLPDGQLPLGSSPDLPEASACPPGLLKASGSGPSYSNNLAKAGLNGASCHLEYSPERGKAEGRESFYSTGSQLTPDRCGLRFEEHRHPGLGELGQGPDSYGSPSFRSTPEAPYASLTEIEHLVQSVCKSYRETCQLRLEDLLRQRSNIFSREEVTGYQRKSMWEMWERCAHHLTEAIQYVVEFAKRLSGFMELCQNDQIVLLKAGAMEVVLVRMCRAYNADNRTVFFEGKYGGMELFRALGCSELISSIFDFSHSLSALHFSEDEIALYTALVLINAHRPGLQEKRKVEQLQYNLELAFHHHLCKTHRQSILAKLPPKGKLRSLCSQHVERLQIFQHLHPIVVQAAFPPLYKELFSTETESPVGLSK
Sequence of E-selectin (Homo sapiens) (P16581 whole entry, looked up): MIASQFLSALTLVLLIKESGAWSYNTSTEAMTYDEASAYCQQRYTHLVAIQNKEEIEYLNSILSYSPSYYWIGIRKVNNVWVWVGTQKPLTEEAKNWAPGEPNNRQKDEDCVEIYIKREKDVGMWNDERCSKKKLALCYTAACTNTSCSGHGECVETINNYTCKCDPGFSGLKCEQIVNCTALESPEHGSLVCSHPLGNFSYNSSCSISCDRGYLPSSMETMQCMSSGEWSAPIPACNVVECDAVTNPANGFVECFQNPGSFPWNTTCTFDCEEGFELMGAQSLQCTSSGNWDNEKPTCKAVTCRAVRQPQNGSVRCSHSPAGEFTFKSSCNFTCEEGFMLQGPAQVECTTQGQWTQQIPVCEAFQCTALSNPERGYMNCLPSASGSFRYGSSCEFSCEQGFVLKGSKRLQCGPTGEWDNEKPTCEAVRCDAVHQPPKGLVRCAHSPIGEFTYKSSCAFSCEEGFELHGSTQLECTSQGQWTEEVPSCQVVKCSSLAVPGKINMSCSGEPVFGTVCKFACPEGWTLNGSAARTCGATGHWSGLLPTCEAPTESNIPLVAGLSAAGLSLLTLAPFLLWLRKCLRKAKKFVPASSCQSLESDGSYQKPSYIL
Sequence of human Peroxisome Proliferator-activated Receptor delta (PPARd), PPARD (gene 5467) (Q03181 whole entry, looked up, the tested form may be a part): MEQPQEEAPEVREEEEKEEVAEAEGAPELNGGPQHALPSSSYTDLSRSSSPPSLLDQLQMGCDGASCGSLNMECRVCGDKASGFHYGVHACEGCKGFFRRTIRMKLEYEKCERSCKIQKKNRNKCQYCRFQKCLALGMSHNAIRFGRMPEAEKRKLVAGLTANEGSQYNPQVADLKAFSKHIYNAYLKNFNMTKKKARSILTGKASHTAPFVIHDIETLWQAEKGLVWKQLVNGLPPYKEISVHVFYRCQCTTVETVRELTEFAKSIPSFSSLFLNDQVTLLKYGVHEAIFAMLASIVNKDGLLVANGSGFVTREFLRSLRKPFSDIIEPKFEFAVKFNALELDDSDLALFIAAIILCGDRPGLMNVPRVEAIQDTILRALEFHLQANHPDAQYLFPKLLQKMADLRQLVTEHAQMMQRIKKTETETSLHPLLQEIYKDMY
Sequence of human Retinoid X Receptor beta (RXRb), RXRB (gene 6257) (P28702 whole entry, looked up, the tested form may be a part): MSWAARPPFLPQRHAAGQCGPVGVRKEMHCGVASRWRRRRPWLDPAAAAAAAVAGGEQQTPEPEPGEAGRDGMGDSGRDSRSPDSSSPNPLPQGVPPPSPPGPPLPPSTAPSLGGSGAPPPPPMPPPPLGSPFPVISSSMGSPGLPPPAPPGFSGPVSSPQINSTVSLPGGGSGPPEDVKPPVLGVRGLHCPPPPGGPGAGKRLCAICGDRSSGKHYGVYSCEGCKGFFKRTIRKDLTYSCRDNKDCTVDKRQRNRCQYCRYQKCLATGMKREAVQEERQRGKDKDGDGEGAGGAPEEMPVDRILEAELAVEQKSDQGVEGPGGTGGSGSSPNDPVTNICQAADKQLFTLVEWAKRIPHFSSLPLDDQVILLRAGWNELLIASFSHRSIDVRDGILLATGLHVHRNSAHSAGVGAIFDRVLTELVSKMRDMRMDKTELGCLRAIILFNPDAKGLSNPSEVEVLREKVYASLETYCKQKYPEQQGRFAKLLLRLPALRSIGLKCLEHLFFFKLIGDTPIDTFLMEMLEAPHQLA
Sequence of Nuclear receptor subfamily 1 group I member 2 (Homo sapiens) (O75469 whole entry, looked up, the tested form may be a part): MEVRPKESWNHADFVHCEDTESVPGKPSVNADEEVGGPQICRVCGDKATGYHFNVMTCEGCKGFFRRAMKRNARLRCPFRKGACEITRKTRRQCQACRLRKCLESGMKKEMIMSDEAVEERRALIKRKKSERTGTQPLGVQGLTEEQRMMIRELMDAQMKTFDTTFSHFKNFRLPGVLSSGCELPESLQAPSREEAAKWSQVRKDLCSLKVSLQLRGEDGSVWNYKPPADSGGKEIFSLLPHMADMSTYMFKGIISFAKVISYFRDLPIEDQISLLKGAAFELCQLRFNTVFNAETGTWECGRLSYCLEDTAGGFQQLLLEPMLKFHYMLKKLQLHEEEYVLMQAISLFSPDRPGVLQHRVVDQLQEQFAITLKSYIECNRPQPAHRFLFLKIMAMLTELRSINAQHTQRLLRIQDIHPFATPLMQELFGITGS
Sequence of human Retinoic Acid Receptor beta (RARb), RARB (gene 5915) (P10826 whole entry, looked up, the tested form may be a part): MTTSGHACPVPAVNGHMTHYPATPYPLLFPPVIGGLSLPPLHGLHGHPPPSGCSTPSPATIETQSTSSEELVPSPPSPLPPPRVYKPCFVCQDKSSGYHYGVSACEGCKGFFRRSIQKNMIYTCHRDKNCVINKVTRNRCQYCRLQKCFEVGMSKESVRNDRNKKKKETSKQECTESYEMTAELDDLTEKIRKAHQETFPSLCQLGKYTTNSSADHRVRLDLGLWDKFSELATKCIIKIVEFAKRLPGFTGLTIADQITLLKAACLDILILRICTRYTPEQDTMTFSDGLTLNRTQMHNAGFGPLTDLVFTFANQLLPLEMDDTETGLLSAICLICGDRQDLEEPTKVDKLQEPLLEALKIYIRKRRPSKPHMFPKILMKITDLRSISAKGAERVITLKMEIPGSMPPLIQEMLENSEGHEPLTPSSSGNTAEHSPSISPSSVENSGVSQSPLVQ
Sequence of human Peroxisome Proliferator-activated Receptor alpha (PPARa), PPARA (gene 5465) (Q07869 whole entry, looked up, the tested form may be a part): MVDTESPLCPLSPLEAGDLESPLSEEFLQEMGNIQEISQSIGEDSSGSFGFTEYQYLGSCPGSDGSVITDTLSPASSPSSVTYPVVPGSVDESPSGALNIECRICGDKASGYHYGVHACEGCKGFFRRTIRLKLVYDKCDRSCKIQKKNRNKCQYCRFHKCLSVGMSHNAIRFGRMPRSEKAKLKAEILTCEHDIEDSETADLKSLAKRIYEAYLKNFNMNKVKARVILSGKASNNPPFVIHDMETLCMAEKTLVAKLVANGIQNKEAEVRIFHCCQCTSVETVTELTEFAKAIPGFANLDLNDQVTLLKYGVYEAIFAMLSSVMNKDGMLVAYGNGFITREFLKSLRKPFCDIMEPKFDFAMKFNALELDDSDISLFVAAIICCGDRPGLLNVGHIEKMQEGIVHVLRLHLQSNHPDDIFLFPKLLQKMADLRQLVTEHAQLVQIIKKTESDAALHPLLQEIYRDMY

Regarding `CCCCCC(=O)O`, the outcome in test [1], in [2], in [3], in [4], in [5] and in test [6] was inactive. In addition, the molecule was classed as inactive in test [7], in test [8], in test [9], in [10], in test [11] and in test [12].
For orientation: AC50 means the concentration at which the activity in the assay is half-maximal. On to `CC1=C(/C=C/C(C)=C/C=C/C(C)=C/CO)C(C)(C)CCC1`, for which the AC50 in test [13] was 15.6 µM (active); in test [15], 0.073 µM (active); in [4], 27.6 µM (active); in test [16], 28.1 µM (active); in [17], 0.28 µM (active); in [5] it was 0.117 µM (active). The AC50 in test [6] is 1.87 µM (active); in [7] it was 0.474 µM (active); in test [8] it was 19.3 µM (active); in test [18], 25.3 µM (active). Besides, the outcome in test [3], in test [14], in test [9], in test [10] and in [12] was inactive.
As for `C[Si]1(C)O[Si](C)(C)O[Si](C)(C)O[Si](C)(C)O1`, the result in test [13], in test [2], in test [3], in test [4], in [16] and in [17] was inactive. Further, the call in [19], in test [8], in test [9], in [10], in [11] and in [12] was inactive. For the same molecule, the AC50 in [7] is 46.9 µM (active).
With `Cc1cccc(Nc2cc(Cl)nc(SCC(=O)O)n2)c1C`, the outcome in test [13], in test [3], in [14], in test [4], in [8] and in test [9] was inactive. In addition, the outcome in test [10], in test [11] and in test [12] was inactive. In test [17], the AC50 was 21 µM (active).
Turning to `O=C(N[C@@H](Cc1ccccc1)[C@@H](O)C(=O)N1C[C@@H](O)[C@@H](O)C1)c1cc2cc(Cl)ccc2[nH]1`, the outcome in test [13], in test [2], in test [3], in [4], in [16] and in [17] was inactive. Also, the result in [19], in test [6], in test [8], in test [9] and in test [10] was inactive.
`O=[N+]([O-])C(CO)(CO)CO`: the result in [13], in test [3], in test [14], in test [4], in test [16] and in test [19] was inactive. The call in test [20], in test [8], in test [9], in [10] and in test [12] was inactive.
Consider `C1CCC(SSC2CCCCC2)CC1`, for which the outcome in test [1], in test [2], in [3], in test [16], in test [17] and in [5] was inactive. In addition, the result in test [6], in [7], in test [20], in [8], in test [9] and in test [10] was inactive. Besides, in test [12], the outcome was inactive. For the same molecule, the AC50 in test [4] is 28.5 µM (active); in [18] it was 20 µM (active).
